Hits are enriched below; roughly 1% of the tested compounds scored in any of these assays.
TcdB GH inh – TcdB glycohydrolase inhibition; P18177; inhibition, % at 9.99 µM; AID 652162; TcdB glycohydrolase enzymatic assay, plate reader; 350,000 tested, 0.24% active; in the data active means inhibition above about 10%
PriA SSB inh – inhibitors of Klebsiella pneumoniae PriA binding to SSB C-terminal tail; AlphaScreen SSBct-PriA binding, biotinylated peptide; inhibition, % at 33 µM; 430,000 tested, 0.6% active; in the data active means inhibition mostly above about 37%, no sharp cut-off; inactive means mostly below about 20%;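 further: plate controls were negative control peptide for no effect and reference peptide for full effect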
FadD28 binding – blocks FadD28 binding to the bisubstrate probe; 360,000 tested, 0.22% active; AID 588549; fluorescence polarization; inhibition, % at 12.5 µM; in the data active means inhibition above about 8.5%, passing the limit was not always enough
PrP 5UTR inh – inhibition of PrP 5' UTR reporter expression | cell-based PrP 5' UTR mRNA reporter, plate reader | 340,000 tested, 0.35% active | AID 488862 | inhibition, % (no concentration beside the values); in the data active means inhibition above about 52%; further: 0 = median of the neutral control wells
Mtb hypoxia rep – reduces hypoxia-regulated biosensor signal in M. tuberculosis; M. tuberculosis hypoxia-regulated fluorescent reporter, fluorescence; fluorescence inhibition, % (concentration not given with the values); 300,000 tested, 0.1% active; in the data active means fluorescence inhibition mostly above about 23%, no sharp cut-off; inactive means mostly below about 17%
Mtb BioA inh – blocks M. tuberculosis BioA enzyme activity; inhibition, % at 9.99 µM; purified M. tuberculosis BioA enzyme, plate reader; 360,000 tested, 0.096% active; in the data active means inhibition above about 40%
Active calls of the source: *; i = inactive; · = no result shown; ! = not active in a repeat.

SMILES	TcdB GH inh	PriA SSB inh	FadD28 binding	PrP 5UTR inh	Mtb hypoxia rep	Mtb BioA inh
C[C@H](C(=O)N(C)C[C@@H]1OCc2ccccc2-c2ccccc2C(=O)N([C@@H](C)CO)C[C@@H]1C)c1ccccc1	0	·	·	·	·	0
N#CC1=C(N)Oc2ccc3ccc(O)cc3c2C1c1ccsc1 (stereo unspecified)	-1	10	15*	-26	2	·
FC(F)(F)c1ccc(CSc2nccn2-c2ccccc2)cc1	·	48*	-1	-21	·	1
CCOC(=O)C1=CN(Cc2cccc(F)c2)S(=O)(=O)NC1c1cccc(OC)c1 (stereo unspecified)	1	47*	0	-21	6	0
C[C@H](CO)N1C[C@H](C)[C@H](CN(C)C(=O)Nc2cccc3ccccc23)Oc2c(NC(=O)C3CC3)cccc2C1=O	1	·	·	·	·	-3
Cn1nnnc1SCc1ccc(O)c2ncccc12	·	124*	·	·	·	·
COC(=O)C(C(=O)OC)C(CC(=O)c1ccc(Br)cc1)c1ccccc1 (stereo unspecified)	14*	-4	-3	-22	4	-1
Oc1ccc(N=Nc2c(O)ccc3ccccc23)cc1	1	88	1	-17	11	-2
Cc1ccccc1-c1nc(C#N)c(N2CCOCC2)o1	·	70*	·	·	·	·
CCOC(=O)N1CCN(C(=O)CNCc2cccs2)CC1	·	-2	-2	-7	·	4
NC(=O)C1(N2CCCCC2)CCN(C(=O)c2ccc(C#CC3(O)CCCCC3)cc2)CC1	·	-1	-4	-9	·	-3
Cc1ccc(-c2nc3ccc([N+](=O)[O-])cc3[nH]2)cc1	12*	-1	-8	-20	19	·
O=C(COc1ccccc1)Nc1ccc(CN2CCCCC2)cc1	1	-10	16*	-18	12	8
Cc1ccc(OCCOC[C@@H](O)CN2CCN(CCN3C(=O)c4cccc5cccc(c45)C3=O)CC2)cc1C	·	36*	·	·	·	·
CCN(c1ccccc1)S(=O)(=O)c1ccc(OC)c(N=N/C(C(=O)Nc2ccccc2)=C(/C)O)c1	0	·	-3	-32	0	·
COC(=O)c1cc2c(-c3ccccc3)c(C)c3ccccn3c-2c1C(=O)OC	·	66*	1	-21	18	0
CCC(=O)Nc1ccc2c(c1)C(=O)N(C)C[C@H](OC)[C@H](C)CN(C(=O)c1ccccn1)[C@H](C)CO2	1	·	·	·	·	-3
Cc1ccnc(NC(=O)Cc2ccc(-c3ccccc3)cc2)c1	1	-21	-6	-38	0	-1
O=C(CSc1nnc(NC(=O)c2c(F)cccc2F)s1)Nc1ccccc1F	3	0	-1	-20	6	-1
O=C(CNC(=O)c1ccco1)Nc1nc(-c2ccccn2)cs1	·	96*	·	·	·	·
COc1ccc(NC(=O)N(C)C[C@H]2Oc3ccc(NC(=O)NC(C)C)cc3CC(=O)N([C@@H](C)CO)C[C@@H]2C)cc1	0	·	·	·	·	-2
O=c1[nH]c(-c2ccccn2)cc2ccccc12	·	-13	-4	-73	6	·
Cc1cccc2sc(N(CCCN(C)C)C(=O)c3sc4ccccc4c3Cl)nc12	·	40*!	-9	-21	8	1
O=C(COC(=O)C=Cc1cccc(F)c1)Nc1ccccc1	·	·	·	·	-6	·
Cc1nc(C(=O)Nc2nc(-c3ccccn3)cs2)nn1-c1ccc(F)cc1	·	90*	·	·	·	·
SMILES	TcdB GH inh	PriA SSB inh	FadD28 binding	PrP 5UTR inh	Mtb hypoxia rep	Mtb BioA inh
COc1ccc(NC(=O)Cc2c[nH]c3ccccc23)cc1S(=O)(=O)N1CCOCC1	1	-16	6	-7	8	·
Cc1cc(C(=O)Nc2nc(-c3ccncc3)cs2)on1	·	-8	·	·	·	·
Cn1nc(C(=O)NCCc2ccc(S(N)(=O)=O)cc2)c2c1-c1ccccc1S(=O)(=O)C2	0	6	-3	-23	3	0
CCc1ccc(/C=C(/C#N)C(N)=S)cc1	·	38*!	-3	-20	5	·
Cc1ccccc1OCC(=O)OCC(=O)c1ccc(OCc2ccccc2)cc1	·	-58	0	-36	13	-2
Cc1ccc2c(c1)N(CC(=O)NCCCN1CCCC1)C(=O)CO2	1	-1	-1	-26	4	-1
O=C(CN1CC(=O)Oc2ccccc21)OCC(=O)c1ccc(Br)cc1	·	86*	0	-5	·	-1
O=C(O)c1ccc(N/N=C/c2ccc(-c3cccc(Cl)c3)o2)cc1	-1	i	9.9*	-136	·	4
CN1C(=O)c2cccc(NC(=O)/C=C/c3ccccc3Cl)c2C1=O	·	5	·	·	·	·
O=S(=O)(c1ccccc1)c1nc(N(CCO)c2ccccc2)sc1Cl	·	-7	·	·	·	·
